Results on 1 compound are retold here after PubChem BioAssay AID651673 (Broad Institute, 2012).

SMILES strings stand for the structures. The list shows a part of the results. Active and inactive are the calls of the source.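 The calls were made as follows: active = signal drop giving an AC50 within twice the top valid tested concentration of each sample (actives reach about 35 µM in these data); inactive = activity opposite to expected, plus the rest.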

This assay is described as follows: DNA binding of candidate compounds, dose response, artefact control for RAD54 inhibitor project, biochemical, fluorescence polarization, cherry-pick (AID 651673;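 also: polarization loss reports compound binding to salmon sperm DNA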). (In general: Fluorescence polarisation rises when a labelled molecule tumbles more slowly, as on binding a larger partner.)

Take `CN1CCN(c2cc(N3CCNCC3)ccc2[N+](=O)[O-])CC1`: the compound was called inactive.
